TIM10 inh – inhibits growth of TIM10 yeast strain; S. cerevisiae TIM10 strain growth, BacTiter-Glo luminescence, 24 h; inhibition, % at 10 µM; 1.4% of 330,000 active;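 active = inhibition of 40% or more at the single tested concentration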;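 note: wild-type TIM10 isogenic control strain grown at permissive 25 °C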
PfHsp90 set2 – reduces growth (ATP signal) of yeast expressing P. falciparum Hsp90. S. cerevisiae expressing PfHsp90, BacTiter-Glo ATP, 48 h; yeast lacking PDR1 and PDR3 efflux regulators. inhibition, % at 9.4 µM. 0.32% of 310,000 active. AID 504621;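 active = every replicate shows inhibition above about 80%, whatever the replicate mean, limit read from the data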
tim23-1 inh – tim23-1 yeast growth inhibition; S. cerevisiae tim23-1 growth, BacTiter-Glo luminescence, 24 h; inhibition, % at 20 µM; AID 463212; 1.3% of 330,000 active;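 active = growth inhibition of the mutant yeast at or above 50%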;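 note: temperature-sensitive mutant grown at 25 °C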
Mot1-301 SUMO – blocks SUMOylation pathway, rescuing yeast Mot1-301 growth | AID 2716 | S. cerevisiae Mot1-301 growth rescue, ATP luminescence, 38.5C; percent above DMSO median, 100 means doubled | growth rescue, % at 18.8 µM | 1% of 320,000 active;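 active = every valid replicate shows activation above 250% relative to neutral control wells; inactive = the rest, any valid replicate at or below 250%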
tim10-1 inh – growth inhibitors of tim10-1 mutant yeast; S. cerevisiae tim10-1 ts strain growth, BacTiter-Glo, 24 h; inhibition, % at 20 µM; 2.2% of 330,000 active; AID 463190;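 active = inhibition of at least 40%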;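 note: mutant grown at 25 °C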
tim10-1 conf – tim10-1 yeast growth inhibition, confirmed; shares compounds with tim10-1 inh; S. cerevisiae tim10-1 ts strain growth, BacTiter-Glo, 24 h; inhibition, % at 20 µM; 56% of 7,400 active;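 active = inhibition of yeast growth at or above a set limit in either of two repeat tests at 20 µM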;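 note: tim10-1 mutant grown at permissive 25 °C to find synthetic lethal compounds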
Large screens that a line does not name were inactive (follow-up assays come after a bar, where shown). An excerpt weighted towards active compounds, which were near 4.4% of everything screened.

C=CCc1cccc(CNc2ccc(Br)cc2)c1O	tim10-1 inh 43 (no result: Mot1-301 SUMO) | tim10-1 conf 64
O=C(OCC(=O)N1CCOCC1)c1cc(=O)[nH]c2ccccc12	none
O=C1c2ccccc2NC(c2c(Cl)cccc2Cl)N1Cc1ccccc1 (centres undefined)	tim10-1 inh 40.0 | tim10-1 conf inactive
O=S(=O)(NCC1CCCO1)c1ccc(Br)s1 (centres undefined)	none
OCc1ccc(-c2nn(Cc3ccccc3)c3ccccc23)o1	tim10-1 inh 40.1 | tim10-1 conf 29.8
CCCN(C(=O)c1c(-c2ccccc2)noc1C)c1c(N)n(Cc2ccccc2)c(=O)[nH]c1=O	none
O=C(O)CC1SC(=O)N(CC(=O)c2ccccc2)C1=O (centres undefined)	none
COc1ccc2[nH]c(C)c(C(=O)CN(C)CC3OCCO3)c2c1	none (no result: PfHsp90 set2)
O=C(CSc1ccccc1)NCC1(N2CCCCC2)CCCCC1	none (no result: PfHsp90 set2)
O=c1cc(O)c(-c2ccc(Cl)cc2)c(Cl)[nH]1	none
Cc1ccc(/C=C/C(=O)c2c(C)cc(C)[nH]c2=O)cc1	tim10-1 inh 42.9 (no result: PfHsp90 set2, Mot1-301 SUMO) | tim10-1 conf 38.5
CCN1C(=O)Cc2cc(S(=O)(=O)NCCc3ccccc3)ccc21	none
CN1/C(=C/C2CC(=O)N(c3cccc4ccccc34)C2=O)C(C)(C)c2ccccc21 (centres undefined)	tim10-1 inh 50.7 | tim10-1 conf 39.0
COc1cccc(NC(=O)CN(C)C(=O)c2c(-c3ccccc3)noc2C)c1	none
Cc1ccc(C)c(N2CCN(C(=O)CCC(=O)Nc3nnc(CC(C)C)s3)CC2)c1	none
Cc1c(C(=O)NCC2COc3ccccc3O2)oc2ccc(S(=O)(=O)N3CCOCC3)cc12 (centres undefined)	tim10-1 inh 42 (no result: PfHsp90 set2) | tim10-1 conf inactive
CC(=O)NC(c1ccc(C)cc1)c1cc([N+](=O)[O-])c2cccnc2c1O (centres undefined)	none
O=C(NCc1cccnc1)/C(=C/c1ccc(-c2cccc(Cl)c2)o1)S(=O)(=O)c1ccccc1	tim10-1 inh 44 | tim10-1 conf 36
O=C(CN1C(=O)c2ccccc2C1=O)c1ccccc1	none
S=c1[nH]nc(-c2ccco2)n1/N=C/c1cccc(Cl)c1Cl	tim10-1 inh 41.3 | tim10-1 conf 33.4
O=C(NC1CCS(=O)(=O)C1)/C(=C\c1ccc(F)cc1)NC(=O)c1ccccc1 (centres undefined)	none
CCOC(=O)c1c(CSc2ccc(C)cc2)n(C)c2cc(Br)c(O)c(CN(C)C)c12	tim10-1 inh 41 | tim10-1 conf 44
Cc1ccc(NS(=O)(=O)c2ccc(OCC(=O)N3CCOCC3)cc2)cc1	none
N#C/C(=N\Nc1ccc(F)cc1)C(=N)N1CCCCC1	none
O=C1C(=Cc2cccs2)C(=O)c2ccccc21	none
O=C1CSc2ccc(C(=O)NCCc3ccc(Cl)cc3Cl)cc2N1	none
CCN(CC)S(=O)(=O)c1ccc(N2CCCC2)c(NS(=O)(=O)c2ccc(F)cc2)c1	tim10-1 inh 40 | tim10-1 conf inactive
Cc1cccc(C)c1OCC(=O)N=Nc1c(O)[nH]c2ccc(Br)cc12	tim10-1 inh 52.5 | tim10-1 conf 34.6
O=C(C[n+]1ccccc1)N/N=C/c1c(F)cccc1Cl	none
C/C1=C\CCC2C(/C=C(\C)CC1)OC(=O)C2CN1CCCCC1 (centres undefined)	tim10-1 inh 40.5 | tim10-1 conf 43.1
COC(=O)c1[nH]c2ccc(Br)cc2c1NC(=O)CN1CCCc2ccccc21	tim10-1 inh 46 | tim10-1 conf 34
O=C(CCN1C(=O)/C(=C/c2ccccc2Cl)SC1=S)N1CCCC1	none
COc1ccc(C(=O)SC2=NCCS2)cc1OC	none (no result: PfHsp90 set2)
COCOc1ccc(C=O)c(O)c1	none
CCCCc1nnc(SCC(=O)NC2CCCCC2)n1C	none
COc1ccc(C(=O)NCC2OCCc3ccccc32)cc1 (centres undefined)	none
COC(=O)c1ccc(-n2nc(C(F)(F)F)c3c2-c2ccoc2CC3)cc1	tim10-1 inh 41 | tim10-1 conf inactive
O=[N+]([O-])c1nn(-c2ccc(Cl)cc2)n(O)c1=NCc1cccnc1	tim10-1 inh 42 | tim10-1 conf 30
CCN(C(=O)CSc1ncccc1C(=O)OC(C)C)c1cccc(C)c1	tim10-1 inh 42 (no result: PfHsp90 set2) | tim10-1 conf inactive
O=C(Cc1coc2ccc3ccccc3c12)N1CCN(c2ncccn2)CC1	tim10-1 inh 42.6 (no result: PfHsp90 set2) | tim10-1 conf inactive
c1ccc(OCCSc2nc3ccccc3[nH]2)cc1	none
COc1ccc(CCNC(=O)CCn2c(=O)c3cccn3c3ccc(F)cc32)c(OC)c1OC	none
CC(C)c1ccc2oc(-c3cc(N)ccc3O)nc2c1	tim10-1 inh 52 | tim10-1 conf 33
CN1CCN(c2nc(-c3ccccc3)c3cc(Cl)ccc3n2)CC1	tim10-1 inh 42.0 | tim10-1 conf inactive
CCCN(C(=O)Cc1coc2cc(OC)ccc12)C1CCS(=O)(=O)C1 (centres undefined)	none
C=C1CCC[C@]2(C)C[C@H]3OC(=O)C(CN4CCOCC4)[C@H]3C[C@@H]12 (some centres undefined)	tim10-1 inh 51 | tim10-1 conf 46
Nc1ccc(SC(F)(F)F)cc1C(=O)c1ccccc1	tim10-1 inh 50.2 (no result: Mot1-301 SUMO) | tim10-1 conf inactive
COc1ccc2nc(-c3ccccn3)[nH]c2c1	none
Cc1ccc(C)c(CSc2nnc([C@@H](N)C(C)C)o2)c1	tim10-1 inh 45 (no result: PfHsp90 set2) | tim10-1 conf 49
O=C(O)c1ccc(-n2nc(C(F)(F)F)c3c2-c2ccoc2CC3)cc1	none (no result: PfHsp90 set2)
CCCC(=O)C1=C(O)C(C(=O)OC)C(C)(C)CC1=Nc1ccc(N)cc1 (centres undefined)	tim10-1 inh 42.0 (no result: PfHsp90 set2, Mot1-301 SUMO) | tim10-1 conf inactive
CCn1c2ccccc2c2nnc(SCc3ccccc3)nc21	tim10-1 inh 44 | tim10-1 conf inactive
O=C(Cn1cncn1)NCc1ccccc1Br	none
Cc1cccc(S(=O)(=O)Nc2cc(Cl)ccc2N2CCOCC2)c1	none
COc1ccc(CCNC(=O)CCNC(=O)N2CC(=O)Nc3ccccc32)cc1	none
O=C(CSc1cccs1)Nc1cccc2ccccc12	none
CN1/C(=C\C(=O)COC(=O)CNC(=O)c2ccc3ccccc3c2)C(C)(C)c2ccccc21	tim10-1 inh 44 | tim10-1 conf inactive
COc1ccccc1C1CC(=O)Oc2cc(O)ccc21 (centres undefined)	none (no result: Mot1-301 SUMO)
